# According to the supplement of paper PMC12494721:
# Where a name gives a salt, the structure may show the parent alone.
# System: Ruminococcus gnavus DSM 108212
# Test: growth (OD595) fold change vs plate DMSO controls (fold change (ratio)); higher = more growth
# Conditions: incubation time: 27 h, anaerobic, 37 °C
# In short: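 Growth is calculated as fold change against the median of the DMSO control wells on each plate. Readings at 595 nm from anaerobic mGAM cultures (96-well, 27 h, 37 °C) were blank-subtracted, background-corrected with 20 µM compound solutions in water, and converted to OD by a calibration factor of 5. Fold changes above 1.5 were recorded as NA, and results are means of 2 biological replicates.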
row,Structure (SMILES),growth
1,CNC(=C[N+](=O)[O-])NCCSCc1ccc(CN(C)C)o1 [Ranitidine hydrochloride] (20 µM),1.47
2,C/C(O)=C(\C#N)C(=O)Nc1ccc(C(F)(F)F)cc1 [Teriflunomide] (20 µM),0.966
3,Cc1ccsc1/C=C/C1=NCCCN1C [Morantel tartrate] (20 µM),1.08
4,CCCCOCCOCCOCc1cc2c(cc1CCC)OCO2 (20 µM),1.09
5,CC(C)C(=O)Nc1ccc([N+](=O)[O-])c(C(F)(F)F)c1 [Flutamide] (20 µM),1.32
6,N=c1nc(N2CCCCC2)cc(N)n1O [Minoxidil] (20 µM),0.722
7,C[C@]12CCC3=C4CCC(=O)C=C4CC[C@H]3[C@@H]1CC[C@@]2(O)CC#N [Dienogest] (20 µM),0.67
8,CN(Cc1cnc2nc(N)nc(N)c2n1)c1ccc(C(=O)N[C@@H](CCC(=O)O)C(=O)O)cc1 [Amethopterin] (20 µM),1.42
9,NC(=O)C1CO1 (stereo not drawn) [Glycidamide] (20 µM),1.06
10,O=C1[C@H]2CCCC[C@H]2C(=O)N1CCCCN1CCN(c2nsc3ccccc23)CC1 [Perospirone hydrochloride] (20 µM),1.32
11,C=C1[C@H](CO)[C@@H](O)C[C@@H]1n1cnc2c(=O)[nH]c(N)nc21 [Entecavir] (20 µM),1.04
12,O=c1n(CCCN2CCN(c3cccc(Cl)c3)CC2)nc2ccccn12 [Trazodone hydrochloride] (20 µM),1.06
13,CC(=O)Nc1nnc(S(N)(=O)=O)s1 [Acetazolamide] (20 µM),0.746
14,CCOC(=O)C1=C(C)NC(C)=C(C(=O)OC)C1c1cccc([N+](=O)[O-])c1 (stereo not drawn) [Nitrendipine] (20 µM),1.06
15,CCCSS/C(CCO)=C(/C)N(C=O)Cc1cnc(C)nc1N [Prosultiamine] (20 µM),0.919
16,CC(C)NCC(O)c1ccc(NS(C)(=O)=O)cc1 (stereo not drawn) [Sotalol hydrochloride] (20 µM),1.01
17,NC(=O)OCC(O)COc1ccc(Cl)cc1 (stereo not drawn) [Chlorphensin carbamate] (20 µM),1.2

row,Structure (SMILES),growth
1,C[C@]12CC[C@H]3[C@@H](CCC4=CC(=O)CC[C@@]43C)[C@@H]1CC[C@@H]2C(=O)CO [Deoxycorticosterone] (20 µM),1.11
2,OC(CCCN1CCCCC1)(c1ccccc1)c1ccccc1 [Diphenidol hydrochloride] (20 µM),1.26
3,Cc1cccc(Nc2ccncc2S(=O)(=O)NC(=O)NC(C)C)c1 [Torsemide] (20 µM),1.03
4,CCN(CC)C(=O)Nc1ccc(OCC(O)CNC(C)(C)C)c(C(C)=O)c1 (stereo not drawn) [Celiprolol hydrochloride] (20 µM),0.712
5,CC(NCCC(c1ccccc1)c1ccccc1)c1ccccc1 (stereo not drawn) [Fendiline hydrochloride] (20 µM),1.09
6,Oc1c(I)cc(Cl)c2cccnc12 [Clioquinol] (20 µM),0.671
7,CCCCC1=NC2(CCCC2)C(=O)N1Cc1ccc(-c2ccccc2-c2nnn[nH]2)cc1 [Irbesartan] (20 µM),1.21
8,CCc1ccc(C(=O)C(C)CN2CCCCC2)cc1 (stereo not drawn) [Eperisone Hydrochloride] (20 µM),0.991
9,CCn1cc(C(=O)O)c(=O)c2cc(F)c(N3CCNC(C)C3)c(F)c21 (stereo not drawn) [Lomefloxacin hydrochloride] (20 µM),1.01
10,CC(C)OC(=O)C(C)(C)Oc1ccc(C(=O)c2ccc(Cl)cc2)cc1 [Fenofibrate] (20 µM),1.36
11,CN1CCCN=C1/C=C/c1cccc(O)c1 [Oxantel pamoate] (20 µM),0.853
12,CO/N=C(\C(=O)N[C@@H]1C(=O)N2C(C(=O)[O-])=C(C[n+]3cccc4c3CCC4)CS[C@H]12)c1csc(N)n1 [Cefpirome sulfate] (20 µM),0.108
13,C[C@H]1C[C@H]2[C@@H]3CCC4=CC(=O)C=C[C@]4(C)[C@@]3(F)[C@@H](O)C[C@]2(C)[C@@]1(O)C(=O)CO [Betamethasone] (20 µM),1.11
14,Cc1cc(NS(=O)(=O)c2ccc(N)cc2)no1 [Sulfamethoxazole] (20 µM),0.913
15,Fc1ccc(C(c2ccc(F)cc2)N2CCN(C/C=C/c3ccccc3)CC2)cc1 [Flunarizine dihydrochloride] (20 µM),0.897
16,CN1CCN(CCCN2c3ccccc3Sc3ccc(S(=O)(=O)N(C)C)cc32)CC1 [Thioproperazine dimesylate] (20 µM),1.15
